# Experimental data taken from publication PMC7862700, “An all-to-all approach to the identification of sequence-specific readers for epigenetic DNA modifications on cytosine”.
# What was measured:
# Experiment in all cases: DAPPL (digital affinity profiling via proximity ligation, sequencing); 10 mM Tris-HCl pH 7.5, 50 mM NaCl, 1 mM DTT, 4% glycerol, room temperature, 30 min; GST-TFs on glutathione beads, 16-mer random dsDNA library, 0.1% formaldehyde crosslink after washing; high values mean tight binding
# [1] = target: T1, FEV (Homo sapiens, UniProt Q99581 1-238); settings: protein: recombinant; tags: N-terminal GST; dsDNA, one strand shown
# T1 sequence: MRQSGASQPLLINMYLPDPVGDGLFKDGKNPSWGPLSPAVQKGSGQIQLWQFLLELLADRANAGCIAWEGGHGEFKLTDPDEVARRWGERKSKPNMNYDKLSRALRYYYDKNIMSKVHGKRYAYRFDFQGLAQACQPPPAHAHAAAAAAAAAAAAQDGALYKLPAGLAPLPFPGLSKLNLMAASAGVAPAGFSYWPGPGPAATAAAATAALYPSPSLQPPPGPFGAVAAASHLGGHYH
# How it was run: (§1)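 Pools were built from human transcription factors expressed in yeast as GST fusions, captured on glutathione beads and DNA-barcoded, along with a tag-only sample. Incubation with 200 nmole of a 16-mer random double-stranded DNA library lasted 30 min at room temperature in Tris/NaCl/DTT/glycerol buffer, and was followed by washing, 0.1% formaldehyde crosslinking, proximity ligation, PCR amplification and Illumina NextSeq500 sequencing. Binding signal is the quotient of each hexamer's read frequency for a factor and its frequency for the tag-only sample.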
# [2] = target: ETV5 (Homo sapiens, UniProt P41161 1-510); settings: protein: recombinant; tags: N-terminal GST; dsDNA, one strand shown
# ETV5, sequence (P41161 whole entry): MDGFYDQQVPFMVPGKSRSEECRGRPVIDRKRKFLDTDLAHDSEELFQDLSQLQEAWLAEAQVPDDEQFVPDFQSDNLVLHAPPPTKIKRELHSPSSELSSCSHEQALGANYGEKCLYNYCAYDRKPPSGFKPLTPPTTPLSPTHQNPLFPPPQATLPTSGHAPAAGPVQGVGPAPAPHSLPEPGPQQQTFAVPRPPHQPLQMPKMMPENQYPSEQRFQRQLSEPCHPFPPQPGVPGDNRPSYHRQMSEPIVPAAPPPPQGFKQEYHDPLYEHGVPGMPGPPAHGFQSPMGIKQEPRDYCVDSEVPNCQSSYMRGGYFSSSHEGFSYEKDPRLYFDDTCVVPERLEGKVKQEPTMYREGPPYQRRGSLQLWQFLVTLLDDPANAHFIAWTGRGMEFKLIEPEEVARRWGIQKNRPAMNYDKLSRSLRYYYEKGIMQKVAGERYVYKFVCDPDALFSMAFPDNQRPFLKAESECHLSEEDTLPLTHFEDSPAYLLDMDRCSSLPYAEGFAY
# How it was run: as §1
# [3] = target: HSF1 (Homo sapiens, UniProt Q00613 1-529); settings: protein: recombinant; tags: N-terminal GST; chain copies: 3; dsDNA, one strand shown
# HSF1, sequence (Q00613 whole entry): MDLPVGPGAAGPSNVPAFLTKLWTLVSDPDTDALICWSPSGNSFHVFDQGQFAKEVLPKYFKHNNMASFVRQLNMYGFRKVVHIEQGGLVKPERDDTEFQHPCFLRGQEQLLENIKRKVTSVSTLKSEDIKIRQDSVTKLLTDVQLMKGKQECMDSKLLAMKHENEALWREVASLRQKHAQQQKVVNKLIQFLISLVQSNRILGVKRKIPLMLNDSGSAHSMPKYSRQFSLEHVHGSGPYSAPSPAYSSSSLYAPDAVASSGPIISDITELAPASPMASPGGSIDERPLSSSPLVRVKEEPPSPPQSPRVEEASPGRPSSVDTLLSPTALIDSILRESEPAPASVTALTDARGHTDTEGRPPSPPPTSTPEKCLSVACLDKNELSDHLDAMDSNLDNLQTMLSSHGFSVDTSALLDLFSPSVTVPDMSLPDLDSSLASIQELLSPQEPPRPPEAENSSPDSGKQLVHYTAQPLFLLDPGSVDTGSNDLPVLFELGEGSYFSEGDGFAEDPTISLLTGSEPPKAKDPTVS
# How it was run: as §1
# [4] = target: T2, SPIC (Homo sapiens, UniProt Q8N5J4 1-248); settings: protein: recombinant; tags: N-terminal GST; dsDNA, one strand shown
# T2 sequence: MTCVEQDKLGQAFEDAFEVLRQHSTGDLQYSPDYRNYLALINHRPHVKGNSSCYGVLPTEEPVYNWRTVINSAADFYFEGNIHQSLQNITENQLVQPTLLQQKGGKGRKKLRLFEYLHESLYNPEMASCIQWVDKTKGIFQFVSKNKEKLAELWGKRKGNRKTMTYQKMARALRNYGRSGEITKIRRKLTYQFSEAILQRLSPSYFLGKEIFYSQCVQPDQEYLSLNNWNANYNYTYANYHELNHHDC
# How it was run: as §1
# [5] = target: ELF4 (Homo sapiens, UniProt Q99607 1-663); settings: protein: recombinant; tags: N-terminal GST; dsDNA, one strand shown
# ELF4, sequence (Q99607 whole entry): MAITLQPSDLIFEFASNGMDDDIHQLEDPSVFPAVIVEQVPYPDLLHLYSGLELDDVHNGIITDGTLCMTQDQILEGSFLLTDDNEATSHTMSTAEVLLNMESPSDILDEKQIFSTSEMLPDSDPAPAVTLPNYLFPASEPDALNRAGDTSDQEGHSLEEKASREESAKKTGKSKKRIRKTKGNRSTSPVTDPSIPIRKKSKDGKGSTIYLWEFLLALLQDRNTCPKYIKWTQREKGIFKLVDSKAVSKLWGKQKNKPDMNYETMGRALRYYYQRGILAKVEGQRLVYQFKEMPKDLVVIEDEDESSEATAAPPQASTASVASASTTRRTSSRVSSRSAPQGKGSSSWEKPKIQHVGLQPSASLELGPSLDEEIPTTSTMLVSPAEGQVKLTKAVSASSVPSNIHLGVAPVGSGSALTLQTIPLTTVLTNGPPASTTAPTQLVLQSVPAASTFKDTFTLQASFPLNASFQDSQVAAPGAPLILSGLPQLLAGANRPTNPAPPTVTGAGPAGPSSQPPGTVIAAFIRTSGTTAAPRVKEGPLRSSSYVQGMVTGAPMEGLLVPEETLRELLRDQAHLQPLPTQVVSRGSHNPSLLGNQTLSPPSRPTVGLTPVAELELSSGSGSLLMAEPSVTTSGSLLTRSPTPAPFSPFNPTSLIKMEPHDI
# How it was run: as §1
# [6] = target: T3, ELK4 (Homo sapiens, UniProt P28324-2 1-405); settings: protein: recombinant; tags: N-terminal GST; dsDNA, one strand shown
# T3 sequence: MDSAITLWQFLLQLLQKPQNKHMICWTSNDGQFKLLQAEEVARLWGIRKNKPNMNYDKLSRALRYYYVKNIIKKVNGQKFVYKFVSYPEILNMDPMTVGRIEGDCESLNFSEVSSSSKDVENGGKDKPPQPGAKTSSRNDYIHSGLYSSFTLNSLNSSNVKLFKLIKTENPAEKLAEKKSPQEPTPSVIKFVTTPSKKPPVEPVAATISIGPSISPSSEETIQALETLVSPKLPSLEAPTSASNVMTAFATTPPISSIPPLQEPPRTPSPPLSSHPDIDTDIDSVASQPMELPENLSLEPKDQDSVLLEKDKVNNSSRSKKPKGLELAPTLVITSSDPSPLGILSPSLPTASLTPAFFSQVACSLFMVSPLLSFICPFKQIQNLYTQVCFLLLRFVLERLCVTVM
# How it was run: as §1
# [7] = target: T4, ETV2 (Homo sapiens, UniProt O00321 1-342); settings: protein: recombinant; tags: N-terminal GST; dsDNA, one strand shown
# T4 sequence: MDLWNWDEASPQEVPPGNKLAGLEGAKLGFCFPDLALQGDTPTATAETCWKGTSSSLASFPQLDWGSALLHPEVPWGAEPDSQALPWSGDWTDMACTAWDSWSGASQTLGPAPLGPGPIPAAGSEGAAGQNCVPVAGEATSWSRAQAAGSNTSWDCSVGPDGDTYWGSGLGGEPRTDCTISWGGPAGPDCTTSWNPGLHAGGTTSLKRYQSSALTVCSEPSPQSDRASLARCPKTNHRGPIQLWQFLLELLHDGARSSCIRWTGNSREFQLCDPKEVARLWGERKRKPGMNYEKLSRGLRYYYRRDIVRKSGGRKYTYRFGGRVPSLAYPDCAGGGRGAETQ
# How it was run: as §1
# [8] = target: T5, ELF3 (Homo sapiens, UniProt P78545 1-371); settings: protein: recombinant; tags: N-terminal GST; dsDNA, one strand shown
# T5 sequence: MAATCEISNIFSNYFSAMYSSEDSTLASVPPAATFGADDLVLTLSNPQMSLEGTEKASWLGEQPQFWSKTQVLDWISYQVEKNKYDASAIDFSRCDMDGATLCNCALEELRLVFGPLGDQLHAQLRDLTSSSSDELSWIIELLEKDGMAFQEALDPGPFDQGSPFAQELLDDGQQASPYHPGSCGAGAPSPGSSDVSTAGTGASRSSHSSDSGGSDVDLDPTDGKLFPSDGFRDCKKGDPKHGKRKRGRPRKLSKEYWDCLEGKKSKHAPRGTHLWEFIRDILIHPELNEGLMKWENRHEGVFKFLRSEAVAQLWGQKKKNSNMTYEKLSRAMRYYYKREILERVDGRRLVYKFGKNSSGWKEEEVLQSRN
# How it was run: as §1
# [9] = target: CRX (Homo sapiens, UniProt O43186 1-299); settings: protein: recombinant; tags: N-terminal GST; dsDNA, one strand shown
# CRX, sequence (O43186 whole entry): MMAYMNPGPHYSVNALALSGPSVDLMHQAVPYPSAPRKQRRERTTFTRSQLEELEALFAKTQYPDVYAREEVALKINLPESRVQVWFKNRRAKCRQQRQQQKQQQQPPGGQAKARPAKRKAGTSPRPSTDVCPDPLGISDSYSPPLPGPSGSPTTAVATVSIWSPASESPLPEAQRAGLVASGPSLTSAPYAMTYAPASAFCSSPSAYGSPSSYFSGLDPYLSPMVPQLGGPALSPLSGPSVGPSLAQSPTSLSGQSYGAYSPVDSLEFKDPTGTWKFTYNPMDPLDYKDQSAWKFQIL
# How it was run: as §1
# [10] = target: ETV1 (Homo sapiens, UniProt P50549 1-477); settings: protein: recombinant; tags: N-terminal GST; dsDNA, one strand shown
# ETV1, sequence (P50549 whole entry): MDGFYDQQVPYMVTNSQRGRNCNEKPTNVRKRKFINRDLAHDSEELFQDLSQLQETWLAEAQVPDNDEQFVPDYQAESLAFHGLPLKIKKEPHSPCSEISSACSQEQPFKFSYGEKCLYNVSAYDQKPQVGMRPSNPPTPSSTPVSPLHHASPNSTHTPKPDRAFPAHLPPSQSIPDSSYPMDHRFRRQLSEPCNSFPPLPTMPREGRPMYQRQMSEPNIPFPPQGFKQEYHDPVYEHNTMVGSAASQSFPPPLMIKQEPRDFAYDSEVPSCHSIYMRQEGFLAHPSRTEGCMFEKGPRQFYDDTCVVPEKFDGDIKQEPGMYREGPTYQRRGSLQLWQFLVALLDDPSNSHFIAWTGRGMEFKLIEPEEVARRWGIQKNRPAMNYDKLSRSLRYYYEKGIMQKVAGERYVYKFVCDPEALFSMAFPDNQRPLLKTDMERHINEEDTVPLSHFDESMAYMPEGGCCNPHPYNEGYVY
# How it was run: as §1
# [11] = target: T6, ERF (Homo sapiens, UniProt P50548 1-548); settings: protein: recombinant; tags: N-terminal GST; dsDNA, one strand shown
# T6 sequence: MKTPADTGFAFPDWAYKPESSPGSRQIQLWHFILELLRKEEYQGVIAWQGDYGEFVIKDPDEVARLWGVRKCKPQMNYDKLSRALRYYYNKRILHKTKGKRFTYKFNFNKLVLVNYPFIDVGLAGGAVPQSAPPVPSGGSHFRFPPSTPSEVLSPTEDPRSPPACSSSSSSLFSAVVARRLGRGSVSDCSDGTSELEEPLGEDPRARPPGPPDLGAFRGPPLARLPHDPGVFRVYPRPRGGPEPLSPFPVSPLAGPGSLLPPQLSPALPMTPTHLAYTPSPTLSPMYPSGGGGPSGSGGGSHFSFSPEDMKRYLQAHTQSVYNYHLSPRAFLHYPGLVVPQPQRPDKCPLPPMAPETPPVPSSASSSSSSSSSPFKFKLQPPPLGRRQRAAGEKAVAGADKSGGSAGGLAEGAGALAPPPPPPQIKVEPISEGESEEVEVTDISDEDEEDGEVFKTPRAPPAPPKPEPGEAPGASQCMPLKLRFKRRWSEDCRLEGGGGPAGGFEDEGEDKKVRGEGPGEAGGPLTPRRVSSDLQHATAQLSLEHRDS
# How it was run: as §1
# [12] = target: T7, ETV3L (Homo sapiens, UniProt Q6ZN32 1-361); settings: protein: recombinant; tags: N-terminal GST; dsDNA, one strand shown
# T7 sequence: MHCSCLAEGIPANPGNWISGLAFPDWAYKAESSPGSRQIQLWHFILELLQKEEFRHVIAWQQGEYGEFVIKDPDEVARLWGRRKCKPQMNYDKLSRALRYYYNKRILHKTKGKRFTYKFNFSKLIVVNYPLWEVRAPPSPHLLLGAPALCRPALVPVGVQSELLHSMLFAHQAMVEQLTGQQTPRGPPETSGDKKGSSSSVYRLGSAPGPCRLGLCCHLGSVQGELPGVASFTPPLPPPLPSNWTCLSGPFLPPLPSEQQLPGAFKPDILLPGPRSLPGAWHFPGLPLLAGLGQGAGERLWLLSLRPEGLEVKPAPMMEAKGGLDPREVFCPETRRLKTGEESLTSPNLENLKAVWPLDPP
# How it was run: as §1
# [13] = target: T8, ETS2 (Homo sapiens, UniProt P15036 1-469); settings: protein: recombinant; tags: N-terminal GST; dsDNA, one strand shown
# T8 sequence: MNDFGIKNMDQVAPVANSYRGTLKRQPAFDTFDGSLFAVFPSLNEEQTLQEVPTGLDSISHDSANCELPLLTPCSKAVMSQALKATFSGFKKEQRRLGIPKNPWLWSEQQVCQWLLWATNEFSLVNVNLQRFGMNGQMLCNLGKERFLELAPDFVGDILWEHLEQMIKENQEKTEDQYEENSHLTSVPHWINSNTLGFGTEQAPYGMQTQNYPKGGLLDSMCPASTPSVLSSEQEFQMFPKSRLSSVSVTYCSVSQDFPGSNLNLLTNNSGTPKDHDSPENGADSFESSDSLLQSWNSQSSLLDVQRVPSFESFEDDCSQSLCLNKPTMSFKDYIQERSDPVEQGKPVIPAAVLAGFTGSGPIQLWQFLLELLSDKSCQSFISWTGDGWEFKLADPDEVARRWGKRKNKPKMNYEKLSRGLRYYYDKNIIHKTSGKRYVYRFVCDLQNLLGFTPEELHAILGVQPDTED
# How it was run: as §1
# [14] = target: T9, SPDEF (Homo sapiens, UniProt O95238 1-335); settings: protein: recombinant; tags: N-terminal GST; dsDNA, one strand shown
# T9 sequence: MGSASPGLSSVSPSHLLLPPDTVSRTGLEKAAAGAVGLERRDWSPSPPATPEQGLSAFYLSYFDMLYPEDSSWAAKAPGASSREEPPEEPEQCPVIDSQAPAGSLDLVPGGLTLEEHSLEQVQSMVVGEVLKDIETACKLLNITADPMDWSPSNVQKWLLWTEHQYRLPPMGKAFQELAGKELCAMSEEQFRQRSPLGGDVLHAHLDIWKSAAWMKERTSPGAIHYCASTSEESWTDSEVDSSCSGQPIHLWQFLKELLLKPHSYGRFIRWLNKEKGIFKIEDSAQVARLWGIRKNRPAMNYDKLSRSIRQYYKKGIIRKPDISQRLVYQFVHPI
# How it was run: as §1
# [15] = target: T10, ETV7 (Homo sapiens, UniProt Q9Y603 1-341); settings: protein: recombinant; tags: N-terminal GST; dsDNA, one strand shown
# T10 sequence: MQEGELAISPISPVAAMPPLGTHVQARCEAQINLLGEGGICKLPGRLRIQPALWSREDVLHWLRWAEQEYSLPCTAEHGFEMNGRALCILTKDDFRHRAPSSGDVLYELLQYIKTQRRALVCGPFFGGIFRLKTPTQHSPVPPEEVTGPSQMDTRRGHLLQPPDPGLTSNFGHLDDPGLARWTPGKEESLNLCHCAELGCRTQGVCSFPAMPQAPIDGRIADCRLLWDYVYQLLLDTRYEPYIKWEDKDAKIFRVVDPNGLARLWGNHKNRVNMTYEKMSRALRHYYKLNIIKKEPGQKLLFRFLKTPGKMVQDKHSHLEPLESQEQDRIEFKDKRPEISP
# How it was run: as §1
# [16] = target: T11, ELF5 (Homo sapiens, UniProt Q9UKW6-2 1-255); settings: protein: recombinant; tags: N-terminal GST; dsDNA, one strand shown
# T11 sequence: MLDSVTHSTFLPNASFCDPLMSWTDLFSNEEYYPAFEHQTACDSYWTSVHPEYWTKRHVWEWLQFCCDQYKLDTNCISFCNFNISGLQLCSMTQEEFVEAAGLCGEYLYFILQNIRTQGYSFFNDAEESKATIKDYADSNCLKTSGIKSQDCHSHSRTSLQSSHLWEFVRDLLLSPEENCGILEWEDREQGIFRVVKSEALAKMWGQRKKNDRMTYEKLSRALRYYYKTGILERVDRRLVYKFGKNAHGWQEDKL
# How it was run: as §1
# [17] = target: T12, ETV3 (Homo sapiens, UniProt P41162-2 1-143); settings: protein: recombinant; tags: N-terminal GST; dsDNA, one strand shown
# T12 sequence: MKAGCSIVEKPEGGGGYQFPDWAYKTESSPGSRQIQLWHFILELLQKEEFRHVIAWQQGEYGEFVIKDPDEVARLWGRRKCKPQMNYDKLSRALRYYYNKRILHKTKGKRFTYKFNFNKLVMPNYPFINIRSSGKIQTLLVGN
# How it was run: as §1
# [18] = target: ETV6 (Homo sapiens, UniProt P41212 1-452); settings: protein: recombinant; tags: N-terminal GST; dsDNA, one strand shown
# ETV6, sequence (P41212 whole entry): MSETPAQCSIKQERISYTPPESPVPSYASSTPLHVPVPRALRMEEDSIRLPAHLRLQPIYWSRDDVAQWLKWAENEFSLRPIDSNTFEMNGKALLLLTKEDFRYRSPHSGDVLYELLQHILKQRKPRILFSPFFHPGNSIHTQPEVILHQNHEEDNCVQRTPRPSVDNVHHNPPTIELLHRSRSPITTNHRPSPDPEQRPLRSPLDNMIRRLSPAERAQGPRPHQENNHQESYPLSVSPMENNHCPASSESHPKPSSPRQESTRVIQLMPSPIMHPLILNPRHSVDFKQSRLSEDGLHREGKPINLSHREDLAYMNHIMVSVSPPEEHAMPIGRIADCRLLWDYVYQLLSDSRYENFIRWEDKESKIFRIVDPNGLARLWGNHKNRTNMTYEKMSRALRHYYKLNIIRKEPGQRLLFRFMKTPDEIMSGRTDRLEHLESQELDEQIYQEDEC
# How it was run: as §1
sequence,measurement,setting,value
TGGACT,binding signal,[1],"1.32 fold enrichment (6-mer frequency, TF over GST control)"
same,binding signal,[2],"1.33 fold enrichment (6-mer frequency, TF over GST control)"
same,binding signal,[3],"1.18 fold enrichment (6-mer frequency, TF over GST control)"
same,binding signal,[4],"1.31 fold enrichment (6-mer frequency, TF over GST control)"
same,binding signal,[5],"1.34 fold enrichment (6-mer frequency, TF over GST control)"
same,binding signal,[6],"1.25 fold enrichment (6-mer frequency, TF over GST control)"
same,binding signal,[7],"1.27 fold enrichment (6-mer frequency, TF over GST control)"
same,binding signal,[8],"1.19 fold enrichment (6-mer frequency, TF over GST control)"
same,binding signal,[9],"1.06 fold enrichment (6-mer frequency, TF over GST control)"
same,binding signal,[10],"1.33 fold enrichment (6-mer frequency, TF over GST control)"
same,binding signal,[11],"1.25 fold enrichment (6-mer frequency, TF over GST control)"
same,binding signal,[12],"1.22 fold enrichment (6-mer frequency, TF over GST control)"
same,binding signal,[13],"1.27 fold enrichment (6-mer frequency, TF over GST control)"
same,binding signal,[14],"1.2 fold enrichment (6-mer frequency, TF over GST control)"
same,binding signal,[15],"1.19 fold enrichment (6-mer frequency, TF over GST control)"
same,binding signal,[16],"1.22 fold enrichment (6-mer frequency, TF over GST control)"
same,binding signal,[17],"1.25 fold enrichment (6-mer frequency, TF over GST control)"
same,binding signal,[18],"1.28 fold enrichment (6-mer frequency, TF over GST control)"
